Shown is part of a subset that was picked to be rich in hits.
Sm TGR block = qHTS Assay for the Inhibitors of Schistosoma Mansoni Peroxiredoxins | 360,000 tested, 3% active | Potency, µM (titrated, usually from 114 µM), without a hit: top-dose activity change, negative = inhibition, actives largely listed as inhibitors | purified TGR, DTNB reduction, TNB absorbance 405 nm | AID 485364, 2010; note: potency is the fitted concentration of half-maximal effect; % is set by controls: 0 for no effect and ±100 for the full control effect; nearly all actives have a fitted effect of over 60% in size
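First, TGR (20 nM dispensed) and NADPH were mixed with compound. Second, a 15 min room-temperature incubation followed. Third, further NADPH and then DTNB were added to start the reaction. Finally, TNB absorbance was monitored kinetically.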
Giardia FBPA inh = qHTS Assay for Inhibitors of Fructose-1,6-bisphosphate Aldolase from Giardia Lamblia; AID 2451, 2010; purified Giardia FBPA; Potency, µM (highest dose often 59.6 µM), for inactives: at the top dose activity, negative = inhibition, usual class: inhibitors; 290,000 tested, 0.71% active; note: potency is the fitted concentration of half-maximal effect; % is set by controls: 0 for no effect and ±100 for the full control effect; nearly all actives have a fitted effect of over 55% in size
Target sequence (A8B2U2 whole entry, looked up): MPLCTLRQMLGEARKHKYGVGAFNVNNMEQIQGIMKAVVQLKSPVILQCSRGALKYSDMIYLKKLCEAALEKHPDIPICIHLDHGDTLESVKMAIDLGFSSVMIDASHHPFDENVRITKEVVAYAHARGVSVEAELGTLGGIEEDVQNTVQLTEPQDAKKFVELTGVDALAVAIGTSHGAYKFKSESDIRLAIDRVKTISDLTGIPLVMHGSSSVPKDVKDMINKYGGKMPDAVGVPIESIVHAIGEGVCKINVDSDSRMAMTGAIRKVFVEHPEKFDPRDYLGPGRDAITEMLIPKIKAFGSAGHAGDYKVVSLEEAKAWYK
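40 nM FBPA preincubated 10 min at RT with compound (up to 57.5 uM final), then substrate plus GAPDH/TPI/NAD/arsenate coupling and diaphorase/resazurin added. Fluorescence read after 20 min at RT, 525/598 nm.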
Shiga inhibitor = A qHTS for Small Molecule Inhibitors of Shiga Toxin; Vero cells, Shiga toxin protein synthesis inhibition reporter; inhibition, % at 38.7 µM; 290,000 tested, 9.2% active; AID 2315, 2010; in the data active = inhibition mostly above about 28%, no sharp cut-off; inactive = mostly below about 43%; note: 0% is about no effect
LmPK inhibitor = qHTS Assay for Inhibitors of Leishmania Mexicana Pyruvate Kinase (LmPK); Q27686; 290,000 tested, 0.37% active; purified LmPK, Kinase-Glo ATP luminescence, 1 h; Potency, µM (doses to about 57.5 µM), inactives show at the top dose activity change, negative = inhibition, actives largely listed as inhibitors; AID 1721, 2009; note: potency is the fitted concentration of half-maximal effect; % is set by controls: 0 for no effect and ±100 for the full control effect
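Kinase-Glo luminescence read after 1 h RT reaction of 0.1 nM LmPK with 0.5 mM PEP and 0.1 mM ADP. Activity scaled between uninhibited and enzyme-free controls.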
Cycloheximide cs = Cycloheximide Counterscreen for Small Molecule Inhibitors of Shiga Toxin; cell reporter, cycloheximide protein synthesis inhibition counterscreen; max response, %; 300,000 tested, 12% active; AID 2314, 2010; in the data active = max response mostly above about 13%, no sharp cut-off; inactive = mostly below about 14%; note: read at 38.3 µM for the half of the compounds with a filed dose; 0% is about no effect
TbPYK inhibitor = qHTS of Trypanosoma Brucei Inhibitors | pyruvate kinase (Trypanosoma brucei), Q57TT1 | TbPYK enzyme, Kinase-Glo Plus ATP luminescence, 45 min | Potency, µM (titrated, usually from 76.8 µM), for the others: at the top dose activity, negative = inhibition, most hits filed as inhibitors | 410,000 tested, 0.12% active; note: potency is the fitted concentration of half-maximal effect; % is set by controls: 0 for no effect and ±100 for the full control effect; nearly all actives have a fitted effect of over 50% in size
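Readout: single end-point luminescence (Kinase-Glo Plus, 10 min). Reaction conditions were TbPYK/substrate plus 130 uM ADP, 45 min at RT, pH 7.2 TEA buffer. No-enzyme wells served as controls, and data were normalized before concentration-response fitting.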
The depositor's hits bear a star; ? = inconclusive; . = no result shown; [ ] = another dose, or the depositor's remark. Unless noted, calls come from the whole dose curve; as a rule, active = well fitted curve in the direction sought with a large enough effect; inconclusive = small, poorly fitted or top-dose-only effect, or another doubt; inactive = no such curve, though single readings can be large; an effect the other way counts as inactive or inconclusive.

SMILES	Sm TGR block	Giardia FBPA inh	Shiga inhibitor	LmPK inhibitor	Cycloheximide cs	TbPYK inhibitor
Cc1ccc(S(=O)(=O)Nc2cc(S(=O)(=O)N3CCOCC3)ccc2NCC2CCCO2)cc1 (stereo not drawn)	-10%	.	.	.	.	1%
CCN1/C(=C/C(C)=C/c2sc3ccccc3[n+]2CC)Sc2ccccc21	-24%	-8%	-21	-14%	-9	?
CCS/C(N)=N/N=C/c1cc(C)ccc1O	2%	9%	50	-5%	53*	2%
C=CCNC(=O)c1cc2cc(Cl)ccc2nc1N	.	.	.	.	.	4%
Cc1cc2nc(-c3ccc(Cl)cc3)c(CC(C)(C)C)n2c(C)c1Br	.	.	.	.	.	4%
Cc1ccc(-c2csc(=Nc3ccc(F)cc3)n2Cc2ccc3c(c2)OCO3)cc1C	-11%	.	.	.	.	1%
COc1ccc(CC(=O)c2ccc(OC3OC(CO)C(O)C(O)C3O)cc2O)cc1 (stereo not drawn)	0%	-2%	84*	0%	14*	0%
Cc1ccccc1NC(=O)c1ocnc1C	1%	3%	0	-1%	1	0%
Cc1ccc(-c2nc(CS(=O)CC(=O)NCc3ccc4c(c3)OCO4)c(C)o2)cc1 (stereo not drawn)	22µM*	-5%	-7	-3%	4	-9%
Cc1ccc(Nc2ccc([N+](=O)[O-])nc2[N+](=O)[O-])cc1	45µM*	-20%	-2	-2%	22*	-13%
Cc1ccc2[nH]c(=O)c(CN(Cc3ccco3)S(=O)(=O)c3c(C)ccc4nsnc34)cc2c1	28µM*	-8%	25	-3%	8	-13%
Cc1oc2ccc(OCc3ccc(Br)cc3)cc2c1C(=O)O	-6%	-12%	10	2%	9	-19%
CSCC[C@H](C=O)NC(=O)[C@H](CC(C)C)NC(=O)[C@H](CC(C)C)NC(C)=O	.	3%	.	.	.	.
Cc1ccc(NC(=O)c2ccc(OCC3CCCO3)cc2)c(C)c1 (stereo not drawn)	-5%	0%	5	1%	16	-4%
CN(C)c1ccc(NC(=O)CSc2nnc(-c3cnccn3)n2C)cc1	-2%	3%	37	1%	13*	0%
COC(=O)C(C)n1cnc2c(nnn2-c2cccc(OC)c2)c1=O (stereo not drawn)	1%	14%	41*	2%	20*	-13%
O=C(CSc1ncccn1)NC(=O)Nc1ccc2c(c1)OCCO2	6%	-2%	46*	-5%	35*	-1%
C/C(CCc1ccc2c(c1)OCO2)=N\NC(=O)c1ccccc1	-2%	1%	76*	0%	36*	1%
CCN1C(=O)[C@H]2[C@H]3[C@H](O)[C@H](O)C/C(=N/NC(=O)OCc4ccc(OC)cc4)[C@@H]3CC[C@@H]2C1=O	.	3%[12.9 µM]	.	.	.	.
CCCCCCCSc1nnc(N)s1	4%	11%	44*	6%	14*	0%
COC(=O)CNC(=O)C(C)NC(=O)OCc1ccccc1 (stereo not drawn)	5%	0%	18	-3%	8	1%
CC(C)[C@H](NC(=O)c1ccc(F)cc1)C(=O)NC1=NCCS1	-3%	0%	6	-26%	10	5%
CO[C@H]1OC2O[C@@]3(C)CC[C@H]4[C@H](C)CC[C@@H]([C@H]1C)[C@@]24OO3 (stereo partly drawn)	.	.	.	.	.	4%
CC1(C)Cc2c(sc(NC(=O)c3ccccc3)c2C(=O)O)CO1	.	?	114*	-6%	61*	-25%
Cc1ccccc1C(=O)Nc1nnc([C@@H]2C[C@H](O)[C@@H](CO)O2)s1	.	.	.	.	.	1%
SMILES	Sm TGR block	Giardia FBPA inh	Shiga inhibitor	LmPK inhibitor	Cycloheximide cs	TbPYK inhibitor
COc1ccc(OCCOC(=O)c2cccc(-n3cnnn3)c2)cc1	5%	7%	14	4%	14*	-14%
CCN(CC)c1ccc2c(c1)C(=O)N(C)C2=O	-5%	-2%	72*	4%	33*	-8%
Cn1c(SCC(=O)NCc2cccs2)nnc1-c1cccs1	1%	-18%	-17	-5%	-2	4%
CC(=O)NN1C(=O)/C(=C\c2ccccc2)SC1=S	10%	.	-14	0%	2	6%
CCOc1ccc(C(C)=O)cc1CSc1nnnn1-c1ccc(O)cc1	?	0%	-20	2%	-1	-3%
CN(C(=O)C1CCC1C(=O)O)c1nc(-c2ccc(Cl)s2)cs1 (stereo not drawn)	3%	16%	26	5%	9	-6%
O=Cc1ccc(N2Cc3ccccc3C2)cc1	?	-5%	57*	-17%	18*	-6%
NS(=O)(=O)c1ccc(NCC2COc3ccccc3O2)c([N+](=O)[O-])c1 (stereo not drawn)	.	-1%	63	1%	16*	-2%
O=C(Nc1nc(-c2ccccc2)cs1)c1ccc(Br)o1	-10%	1%	107*	-1%	32*	-18%
O=C(O)c1ccccc1Nc1cc(Cl)c2nonc2c1[N+](=O)[O-]	0.45µM*	-8%	-7	-1%	-3	13%
O=C(C[C@H]1C/C=C\CC[C@H](Cc2ccc(F)cc2)C(=O)OC[C@@H]2CCCN2C1=O)N[C@H](CO)Cc1ccccc1	.	.	.	.	.	2%
O=C1OC(c2ccccc2)=C/C1=C/N1CCCCC1	?	-12%	126*	-3%	38*	0%
O=C(CCNS(=O)(=O)c1ccc2c(c1)CCN2C(=O)C1CC1)N1CCN(c2cccc(Cl)c2)CC1	-2%	.	.	.	.	6%
CCCSc1nnc(NC(=O)Nc2ccc(C)cc2)s1	14%	0%	17	-3%	2	0%
c1ccc(-c2noc(-c3cccc4ccccc34)n2)nc1	4%	-6%	41*	?	43*	1%
O=C(NCc1ccccn1)Nc1ccccc1C(F)(F)F	0%	.	17	-5%	15*	-8%
Cc1ccc(NC(=O)CSc2nnc(NC(=O)CN3CCOCC3)s2)cc1	4%	18%	-6	4%	-4	-10%
Cc1ccsc1CN(C)C(=O)c1ccc(Oc2ccccc2)cc1	-1%	-3%	63*	-5%	18*	3%
COc1ccc(C(=O)c2ccc(OC)cc2O)c(O)c1	-1%	0%	47	-2%	11	0%
O=C(NC1CCCC1)c1ccc(Br)c(S(=O)(=O)N2CCCCC2)c1	7%	.	57	-3%	-6	0%
O=C(CCn1c(=S)oc2ccccc21)N1CCCCC1	-11%	1%	24	11%	26*	-2%
Cc1ccc2oc(-c3ccccc3)cc(=O)c2c1	.	0%	.	.	.	.
CCn1c(/C=C/c2ccccc2Cl)nc2ccccc2c1=O	9%	-5%	74*	4%	30*	-1%

Compound activity as filed in PubChem BioAssay.
